Assay results as given in PubChem BioAssay (NCATS).
Results filed as inconclusive are left out. Calls of active or inactive are those of the source. Unless noted, calls come from the whole dose curve; as a rule, active = well fitted curve in the direction sought with a large enough effect; inconclusive = small, poorly fitted or top-dose-only effect, or another doubt; inactive = no such curve, though single readings can be large; an effect the other way counts as inactive or inconclusive.

Assays:
[1] = target: Lysosomal acid glucosylceramidase (Homo sapiens) (UniProt P04062); experiment: Glucocerebrosidase-p2 (AID 348; in the data active = potency below about 10 µM; note: potency is the fitted concentration of half-maximal effect); details: purified GBA, blue fluorogenic substrate, 40 min
Lysosomal acid glucosylceramidase (Homo sapiens), sequence (P04062 whole entry, looked up): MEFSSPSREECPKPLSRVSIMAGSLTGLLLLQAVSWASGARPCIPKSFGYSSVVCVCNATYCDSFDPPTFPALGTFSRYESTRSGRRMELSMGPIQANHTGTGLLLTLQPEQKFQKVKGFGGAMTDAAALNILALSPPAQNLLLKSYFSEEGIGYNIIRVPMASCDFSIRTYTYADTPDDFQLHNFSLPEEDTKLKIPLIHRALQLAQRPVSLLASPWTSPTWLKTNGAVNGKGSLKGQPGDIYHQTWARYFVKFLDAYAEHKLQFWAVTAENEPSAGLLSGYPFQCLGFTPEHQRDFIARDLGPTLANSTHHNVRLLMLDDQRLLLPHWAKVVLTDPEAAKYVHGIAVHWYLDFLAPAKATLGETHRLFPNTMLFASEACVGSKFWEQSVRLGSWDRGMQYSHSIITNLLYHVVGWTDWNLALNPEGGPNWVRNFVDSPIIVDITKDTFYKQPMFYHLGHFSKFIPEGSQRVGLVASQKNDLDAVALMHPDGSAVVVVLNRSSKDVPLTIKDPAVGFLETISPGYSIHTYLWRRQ
How it was run: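 Compounds titrated from 0.6 nM upwards against 0.2 nM enzyme in pH 5.9 citric acid/KH2PO4, taurocholate, tween-20; blue fluorogenic substrate 80 uM, 40 min room temperature, stopped and read Ex 365/Em 440 for AC50.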

[2] = AP1 Signaling Pathway (AID 357; active = well fitted curve in either direction with a large enough effect, not every such curve was filed as active;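 note: ME-180 reporter cells stimulated with EGF at its EC50 level; % is set by controls: 0 for no effect and ±100 for the full control effect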); details: ME-180 AP-1-bla reporter, EGF-induced, beta-lactamase ratio, 5 h; at 7.69 µM (top of the series) unless noted
How it was run: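 Beta-lactamase reporter under AP-1 response element, ME-180 background. Stimulus: EC50 EGF. Compound exposure 5 h, 37 °C. Detection: CCF4, 2.5 h RT, 460/530 nm. Values: AC50 from titration.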

[3] = target: Cytochrome P450 1A2 (Homo sapiens) (UniProt P05177); experiment: p450-cyp1a2 (AID 410; calls by dose curve; note: potency is the fitted concentration of half-maximal effect); details: recombinant CYP1A2, luciferin-ME demethylation, luminescence; series mostly up to 57 µM
Cytochrome P450 1A2 (Homo sapiens), sequence (P05177 whole entry, looked up): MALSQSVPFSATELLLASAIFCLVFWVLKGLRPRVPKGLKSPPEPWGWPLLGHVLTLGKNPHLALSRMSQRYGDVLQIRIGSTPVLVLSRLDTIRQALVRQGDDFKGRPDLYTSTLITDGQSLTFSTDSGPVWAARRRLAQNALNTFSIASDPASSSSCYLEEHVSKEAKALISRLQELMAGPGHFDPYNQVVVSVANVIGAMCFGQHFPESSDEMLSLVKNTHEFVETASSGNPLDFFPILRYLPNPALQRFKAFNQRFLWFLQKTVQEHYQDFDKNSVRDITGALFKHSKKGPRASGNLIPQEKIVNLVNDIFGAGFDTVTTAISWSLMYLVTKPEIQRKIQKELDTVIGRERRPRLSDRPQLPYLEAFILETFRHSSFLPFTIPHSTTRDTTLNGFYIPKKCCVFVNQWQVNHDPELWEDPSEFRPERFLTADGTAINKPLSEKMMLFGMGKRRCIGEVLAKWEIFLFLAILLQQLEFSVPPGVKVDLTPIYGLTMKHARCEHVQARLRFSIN
How it was run: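 Inhibition was calculated relative to 57 uM furafylline (full inhibition). The reaction used human CYP1A2 at 20nM with Luciferin-ME at its Km, 100uM, driven by an NADPH-regenerating system for 60 min at room temperature.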

[4] = Stat Signaling Pathway (AID 446; active = well fitted curve in either direction with a large enough effect, not every such curve was filed as active;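 note: ME-180 cervical cancer cells given 40 pM IL-6 alongside compound; SIE-controlled beta-lactamase reporter measured as 460/530 nm FRET emission ratio; % is set by controls: 0 for no effect and ±100 for the full control effect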); details: ME-180 SIE beta-lactamase reporter, IL-6 stimulated, 5 h; at 7.69 µM (top of the series) unless noted
How it was run: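 ME-180 SIE-bla cells; overnight plating; cpd + IL-6 40 pM, 5 h, 37 C; LiveBLAzer 2.5 h RT; 460/530 nm emission ratio. Normalized to 300 pM IL-6 and 125 nM JAK inhibitor controls.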

[5] = target: Glucocorticoid receptor (Homo sapiens) (UniProt P04150); experiment: GR-GFP Redistribution (AID 450;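 active = compounds whose dose series gives a full or clear partial fitted curve of increased nuclear translocation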; note: potency is the fitted concentration of half-maximal effect); details: U2OS GR-GFP nuclear translocation, laser cytometry, 2 h
Glucocorticoid receptor (Homo sapiens), sequence (P04150 whole entry, looked up, the tested form may be a part): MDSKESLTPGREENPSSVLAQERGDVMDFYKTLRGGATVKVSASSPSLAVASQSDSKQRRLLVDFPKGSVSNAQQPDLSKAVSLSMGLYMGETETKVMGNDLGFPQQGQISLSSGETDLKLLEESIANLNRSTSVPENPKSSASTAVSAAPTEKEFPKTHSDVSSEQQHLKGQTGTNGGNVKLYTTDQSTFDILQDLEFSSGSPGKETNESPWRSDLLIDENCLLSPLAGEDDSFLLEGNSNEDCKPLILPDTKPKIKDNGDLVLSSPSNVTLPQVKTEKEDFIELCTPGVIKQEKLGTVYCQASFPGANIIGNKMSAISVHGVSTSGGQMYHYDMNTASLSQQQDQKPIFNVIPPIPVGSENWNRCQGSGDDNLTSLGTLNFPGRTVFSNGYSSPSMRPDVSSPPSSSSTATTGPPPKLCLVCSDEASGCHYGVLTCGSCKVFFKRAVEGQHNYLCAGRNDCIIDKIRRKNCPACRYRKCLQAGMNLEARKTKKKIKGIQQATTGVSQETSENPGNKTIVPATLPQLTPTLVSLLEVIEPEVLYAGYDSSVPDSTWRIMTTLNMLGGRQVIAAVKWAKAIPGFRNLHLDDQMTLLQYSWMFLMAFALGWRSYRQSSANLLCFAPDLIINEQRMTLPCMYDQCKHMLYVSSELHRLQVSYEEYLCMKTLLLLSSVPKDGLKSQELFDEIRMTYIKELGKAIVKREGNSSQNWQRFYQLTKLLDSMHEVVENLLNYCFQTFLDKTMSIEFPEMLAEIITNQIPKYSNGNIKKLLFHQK

[6] = target: Glucocorticoid receptor (Homo sapiens) (UniProt P04150); experiment: GR-EFC Redistribution (AID 451; calls by dose curve; note: potency is the fitted concentration of half-maximal effect); details: CHO-K1 GR-EFC translocation, beta-gal luminescence, 2 h
How it was run: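 CHO-K1 cells stably expressing nuclear-localized β-gal enzyme acceptor and GR fused C-terminally to the enzyme donor fragment; ligand-driven nuclear translocation restores β-gal by complementation. Compounds titrated up to 46 uM final, 2 h at 37 °C; luminescence read.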

[7] = target: Mitogen-activated protein kinase 10 (Mus musculus) (UniProt Q61831); experiment: JNK3 AlphaScreen Assay (AID 530; active = well fitted curve in either direction with a large enough effect, not every such curve was filed as active;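 note: kinase came from lysate of stimulated human HepG2 cells; signal reports phosphorylation of biotinylated GST-cJun 1-79 at Ser73 with 10 µM ATP; % is set by controls: 0 for no effect and ±100 for the full control effect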); details: JNK3 lysate, c-Jun phosphorylation; series mostly up to 57.1 µM
How it was run: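 JNK3 came from HepG2 lysates pre-activated with IL-1beta and TNF-alpha and phosphorylated biotinylated GST-cJun (1-79) at 10 uM ATP, pH 7.6, room temperature. Compounds were titrated. AlphaScreen signal used anti-phospho-cJun (Ser73) antibody.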

[8] = target: 3',5'-cyclic-AMP phosphodiesterase 4B (Homo sapiens) (UniProt Q07343); experiment: qHTS Assay for Inhibitors of PDE-IV (AID 607; active = well fitted activation curve with a large enough effect in the main read-out, with a control signal flat, not every such curve was filed as active; note: % of control where 0% means no effect); details: HEK293 ACTOne CNG channel cells, membrane potential fluorescence; series mostly up to 22.9 µM
3',5'-cyclic-AMP phosphodiesterase 4B (Homo sapiens), sequence (Q07343 whole entry, looked up): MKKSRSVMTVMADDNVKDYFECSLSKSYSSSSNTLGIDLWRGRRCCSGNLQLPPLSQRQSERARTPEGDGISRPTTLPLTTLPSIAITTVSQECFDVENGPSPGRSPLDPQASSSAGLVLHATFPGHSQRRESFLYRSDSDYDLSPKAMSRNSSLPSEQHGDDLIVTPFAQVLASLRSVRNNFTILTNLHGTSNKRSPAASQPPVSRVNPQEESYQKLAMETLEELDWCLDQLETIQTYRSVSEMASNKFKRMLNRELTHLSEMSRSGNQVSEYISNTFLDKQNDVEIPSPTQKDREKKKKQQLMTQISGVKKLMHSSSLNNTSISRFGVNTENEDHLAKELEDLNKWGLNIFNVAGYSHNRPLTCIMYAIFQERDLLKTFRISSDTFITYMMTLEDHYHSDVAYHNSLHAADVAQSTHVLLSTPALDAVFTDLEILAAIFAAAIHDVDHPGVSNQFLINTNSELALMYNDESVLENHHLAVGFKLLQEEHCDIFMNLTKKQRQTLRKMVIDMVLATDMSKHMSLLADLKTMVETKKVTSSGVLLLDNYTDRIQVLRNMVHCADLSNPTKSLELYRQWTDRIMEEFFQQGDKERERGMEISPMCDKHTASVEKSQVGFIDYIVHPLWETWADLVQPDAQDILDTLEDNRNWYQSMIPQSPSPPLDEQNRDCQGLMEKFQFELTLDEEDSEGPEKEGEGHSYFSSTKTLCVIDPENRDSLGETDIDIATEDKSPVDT
How it was run: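 ACTOne HEK293 cells carry a modified cAMP-gated CNG channel and express endogenous PDE4; plated 1000 cells/well, compounds up to 22.9 uM final. Membrane-potential dye fluorescence (ex 535/em 590) was read; parental cells received 10 uM forskolin + 100 uM RO 20-1724.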

[9] = target: Cytochrome P450 3A4 (Homo sapiens) (UniProt P08684); experiment: qHTS Assay for Activators of Cytochrome P450 3A4 (AID 885); details: recombinant CYP3A4, Luciferin-PPXE luminescence, 60 min; series mostly up to 57.1 µM; note: nearly all actives have a fitted effect of over 65% in size
Cytochrome P450 3A4 (Homo sapiens), sequence (P08684 whole entry, looked up): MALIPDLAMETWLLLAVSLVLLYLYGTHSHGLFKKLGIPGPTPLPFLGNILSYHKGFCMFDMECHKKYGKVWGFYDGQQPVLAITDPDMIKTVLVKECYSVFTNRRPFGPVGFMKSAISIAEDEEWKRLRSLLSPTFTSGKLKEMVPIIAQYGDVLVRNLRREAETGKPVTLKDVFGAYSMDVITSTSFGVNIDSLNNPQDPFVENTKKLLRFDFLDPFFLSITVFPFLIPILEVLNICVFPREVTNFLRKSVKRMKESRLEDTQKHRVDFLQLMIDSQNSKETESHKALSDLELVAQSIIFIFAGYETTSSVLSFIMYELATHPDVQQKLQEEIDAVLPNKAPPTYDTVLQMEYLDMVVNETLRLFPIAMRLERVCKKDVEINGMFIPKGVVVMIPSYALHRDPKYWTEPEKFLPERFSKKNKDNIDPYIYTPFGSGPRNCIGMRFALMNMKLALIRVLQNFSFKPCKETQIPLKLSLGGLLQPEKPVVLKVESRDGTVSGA
How it was run: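 20nM CYP3A4 + 25uM Luciferin-PPXE (=KM), 200mM KPO4; cpd 10 min RT; NADPH regen, 60 min RT; stop w/ detection buffer, 20 min; luminescence. Normalized to 57 uM ketoconazole.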

[10] = qHTS Assay for Identification of Small Molecule Agonists for Hypoxia Response Element Signaling Pathway (AID 914; active = well fitted activation curve with a large enough effect in the signal ratio, with a control signal flat, not every such curve was filed as active; the % refers to the signal ratio; note: % of control where 0% means no effect); details: ME-180 (cervical carcinoma) HRE-bla reporter, beta-lactamase ratio, CoCl2, 17 h; activation: hits give high values
How it was run: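 In Opti-MEM containing 0.5% dialyzed FBS and 10 mM HEPES, ME-180 HRE-bla cells received a compound titration and EC50 CoCl2. They were incubated 17 hours, then CCF4-loaded 2.5 hours at room temperature before ratio reading.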

[11] = target: Dual specificity protein kinase CLK4 (Homo sapiens) (UniProt Q9HAZ1); experiment: qHTS Assay for Inhibitors of CDC-like Kinase 4 (Kinase-Glo Assay) (AID 1770); details: recombinant Clk4, Kinase-Glo ATP depletion luminescence; series mostly up to 66.7 µM; note: nearly all actives have a fitted effect of over 65% in size; note: potency is the fitted concentration of half-maximal effect
Dual specificity protein kinase CLK4 (Homo sapiens), sequence (Q9HAZ1 whole entry, looked up): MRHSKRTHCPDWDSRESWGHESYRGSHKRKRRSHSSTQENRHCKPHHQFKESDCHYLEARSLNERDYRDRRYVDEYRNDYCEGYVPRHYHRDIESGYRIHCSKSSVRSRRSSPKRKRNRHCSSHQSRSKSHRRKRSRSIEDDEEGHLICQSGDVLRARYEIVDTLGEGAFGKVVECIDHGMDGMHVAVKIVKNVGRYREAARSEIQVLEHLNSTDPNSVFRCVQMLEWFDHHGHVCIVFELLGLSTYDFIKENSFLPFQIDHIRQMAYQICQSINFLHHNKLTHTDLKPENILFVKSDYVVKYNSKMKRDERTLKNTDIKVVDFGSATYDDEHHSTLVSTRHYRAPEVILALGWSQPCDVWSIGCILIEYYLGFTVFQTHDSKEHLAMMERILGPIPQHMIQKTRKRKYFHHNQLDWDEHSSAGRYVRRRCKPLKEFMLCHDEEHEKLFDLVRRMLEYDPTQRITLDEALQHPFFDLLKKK
How it was run: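 25 nM Clk4 with 100 uM RS repeat peptide and 1 uM ATP (final) in Tris pH7.5, 10 mM MgCl2, 4.5 h at room temperature. Remaining ATP measured by Kinase-Glo luciferase luminescence.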

[12] = target: Ubiquitin carboxyl-terminal hydrolase 1 (Homo sapiens) (UniProt O94782); experiment: Inhibitors of USP1/UAF1: Pilot qHTS (AID 504865); details: purified USP1/UAF1, Ub-rhodamine cleavage fluorescence; series mostly up to 54.9 µM; note: nearly all actives have a fitted effect of over 35% in size; note: potency is the fitted concentration of half-maximal effect
Ubiquitin carboxyl-terminal hydrolase 1 (Homo sapiens), sequence (O94782 whole entry, looked up): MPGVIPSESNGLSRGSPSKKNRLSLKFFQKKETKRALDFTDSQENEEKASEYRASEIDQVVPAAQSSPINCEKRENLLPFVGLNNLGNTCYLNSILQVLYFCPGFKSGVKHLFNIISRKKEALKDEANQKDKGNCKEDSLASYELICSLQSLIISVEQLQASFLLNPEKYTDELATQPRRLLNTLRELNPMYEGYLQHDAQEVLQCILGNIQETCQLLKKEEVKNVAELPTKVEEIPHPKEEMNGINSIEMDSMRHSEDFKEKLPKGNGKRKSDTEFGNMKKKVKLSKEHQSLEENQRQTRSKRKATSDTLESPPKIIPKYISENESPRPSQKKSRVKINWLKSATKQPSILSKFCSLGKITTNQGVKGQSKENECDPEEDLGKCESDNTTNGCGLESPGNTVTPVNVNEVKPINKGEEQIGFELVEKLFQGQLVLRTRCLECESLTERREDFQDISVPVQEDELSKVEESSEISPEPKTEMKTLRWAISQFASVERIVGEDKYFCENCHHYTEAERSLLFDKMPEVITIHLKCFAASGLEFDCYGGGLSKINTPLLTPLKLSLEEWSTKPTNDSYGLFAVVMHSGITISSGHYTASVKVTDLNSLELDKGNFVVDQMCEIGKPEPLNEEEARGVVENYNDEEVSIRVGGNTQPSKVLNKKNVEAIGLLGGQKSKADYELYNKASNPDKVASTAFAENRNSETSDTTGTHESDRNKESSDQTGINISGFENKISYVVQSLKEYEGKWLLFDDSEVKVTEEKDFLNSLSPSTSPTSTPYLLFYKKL
How it was run: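 USP1/UAF1 complex at 1 nM preincubated 15 min at room temperature with compound, then Ub-Rho substrate added at 150 nM final. Fluorescence (480/540 nm) read kinetically in 50 mM HEPES pH 7.8, 0.5 mM EDTA, 1 mM TCEP, 0.1 mg/ml BSA, 0.01% Tween-20.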

[13] = Primary qHTS for small molecule stabilizers of the endoplasmic reticulum resident proteome: Secreted ER Calcium Modulated Protein (SERCaMP) assay (AID 1508630); details: SH-SY5Y GLuc-SERCaMP (Gaussia luciferase released on ER calcium loss) secretion, thapsigargin, luminescence; series mostly up to 38.4 µM; note: % is set by controls: 0 for no effect and ±100 for the full control effect
How it was run: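 GLuc-SERCaMP-expressing SH-SY5Y cells, pretreated 16 h with compound, are challenged with thapsigargin to empty ER calcium stores; after 4 h, coelenterazine is added directly to the medium and luminescence is imaged.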

[14] = NFAT Signaling Pathway (AID 444; active = well fitted curve in either direction with a large enough effect, not every such curve was filed as active); details: Jurkat NFAT-bla M1, carbachol, beta-lactamase ratio, 5 h; at 7.69 µM (top of the series) unless noted
How it was run: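 Jurkat cells carrying an NFAT-driven β-lactamase reporter and co-transfected muscarinic M1 receptor were treated with compound plus carbachol (1 uM final, an EC50 level) for 5 h at 37 °C. CCF4 loading followed for 1 h at RT; 460/530 nm ratio gave %activity.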

[15] = target: Cytochrome P450 3A4 (Homo sapiens) (UniProt P08684); experiment: qHTS Assay for Inhibitors and Substrates of Cytochrome P450 3A4 (AID 884); details: recombinant CYP3A4, Luciferin-PPXE luminescence; series mostly up to 57.1 µM; note: potency is the fitted concentration of half-maximal effect; nearly all actives have a fitted effect of over 50% in size
How it was run: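 20 nM human CYP3A4 with 25 uM Luciferin-PPXE (at KM) in 200 mM KPO4, preincubated 10 min with compound; NADPH regeneration started a 60 min RT reaction. Luciferin detected by luminescence, normalized to 57 uM ketoconazole as full inhibition.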

[16] = target: Cytochrome P450 2C19 (Homo sapiens) (UniProt P33261); experiment: qHTS Assay for Inhibitors and Substrates of Cytochrome P450 2C19 (AID 899); details: recombinant CYP2C19, luciferin-H EGE luminescence; series mostly up to 57.1 µM; note: potency is the fitted concentration of half-maximal effect; nearly all actives have a fitted effect of over 60% in size
Cytochrome P450 2C19 (Homo sapiens), sequence (P33261 whole entry, looked up): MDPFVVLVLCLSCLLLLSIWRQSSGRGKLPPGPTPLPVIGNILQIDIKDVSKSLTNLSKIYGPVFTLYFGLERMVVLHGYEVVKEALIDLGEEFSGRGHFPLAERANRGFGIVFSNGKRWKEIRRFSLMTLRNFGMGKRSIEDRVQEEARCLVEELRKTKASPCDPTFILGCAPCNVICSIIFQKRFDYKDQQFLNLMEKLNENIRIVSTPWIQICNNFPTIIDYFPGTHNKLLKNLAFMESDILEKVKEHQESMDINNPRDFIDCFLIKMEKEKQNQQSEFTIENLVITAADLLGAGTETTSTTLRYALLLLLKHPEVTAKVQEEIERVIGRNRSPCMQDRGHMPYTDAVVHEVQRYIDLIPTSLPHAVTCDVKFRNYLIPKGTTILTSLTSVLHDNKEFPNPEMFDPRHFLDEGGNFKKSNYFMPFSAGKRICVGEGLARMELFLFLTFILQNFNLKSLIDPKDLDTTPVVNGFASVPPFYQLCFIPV
How it was run: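 NADPH-dependent conversion of Luciferin-H EGE (10uM, at KM) by 5nM enzyme in 50mM KPO4, 60 min at 37C following 10 min compound preincubation. Stopped with luciferin detection buffer; luminescence read after 20 min.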

[17] = target: Dual specificity protein kinase CLK4 (Homo sapiens) (UniProt Q9HAZ1); experiment: qHTS Assay for Inhibitors of CDC-like Kinase 4 (ADP-FP Assay) (AID 1795); details: Transcreener ADP fluorescence polarization; series mostly up to 50 µM; note: nearly all actives have a fitted effect of over 60% in size; note: potency is the fitted concentration of half-maximal effect
How it was run: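 Recombinant Clk4 (6.25 nM) phosphorylated 100 uM RS repeat peptide with 1 uM ATP in 25 mM Tris pH 7.5, 10 mM MgCl2, 0.5 mM EGTA, 2.5 mM DTT, 0.01% Triton X-100 for 1 h. ADP was detected by Transcreener ADP2 competitive fluorescence polarization after 30 min at room temperature.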

Cc1cnc(CNc2nc(-c3ccoc3)nc3ccccc23)cn1
active: Potency [3] 2 µM
inactive: Potency [1] > 11.4 µM | activity change, negative = inhibition [2] -13.5% | activity, negative = inhibition [4] 9.84% | Potency [5] > 46 µM | Potency [6] > 46 µM | Potency [7] | Potency [8] | Potency [9] | activation [10] -5.75% | Potency [11] | Potency [12] | outcome [13]

Clc1ccccc1-c1nc(NCc2cccs2)c2ccccc2n1
inactive: activity change, negative = inhibition [14] -8.75% | activity, negative = inhibition [4] 0.228% | Potency [5] > 46 µM | Potency [6] > 46 µM | Potency [7] | Potency [9] | outcome [13]
active: Potency [3] 1 µM | Potency [15] 6.31 µM | Potency [16] 7.94 µM | Potency [11] 7.94 µM | Potency [17] 12.6 µM | Potency [12] 14.1 µM

Cc1cnc(CNc2ncncc2-c2ccccc2C)cn1
active: Potency [3] 25.1 µM | Potency [16] 7.94 µM
inactive: Potency [1] > 11.4 µM | activity change, negative = inhibition [2] 3.21% | activity change, negative = inhibition [14] -3.77% | activity, negative = inhibition [4] -10.5% | Potency [5] > 46 µM | Potency [6] > 46 µM | Potency [7] | Potency [8] | Potency [9] | Potency [11] | Potency [17] | Potency [12] | outcome [13]

COc1ccc(-c2nc3cnc(N4CCOCC4)nc3n(Cc3cccc(OC)c3)c2=O)cc1
inactive: Potency [1] > 11.4 µM | activity change, negative = inhibition [2] 18.4% | activity change, negative = inhibition [14] 18.6% | Potency [5] > 9.22 µM | Potency [6] > 46 µM | Potency [7] | Potency [8] | Potency [11] | Potency [17] | Potency [12] | outcome [13]

Cc1noc(C)c1-c1nc(Nc2ccccc2)c2ccccc2n1
inactive: activity change, negative = inhibition [2] -13.6% | activity change, negative = inhibition [14] -11.8% | activity, negative = inhibition [4] -8.68% | Potency [5] > 46 µM | Potency [6] > 46 µM | Potency [7] | Potency [9] | Potency [11] | Potency [17] | Potency [12] | outcome [13]
active: Potency [3] 0.251 µM | Potency [15] 6.31 µM

O=c1c(-c2ccccc2)nc2cnc(N3CCOCC3)nc2n1Cc1cccs1
active: Potency [3] 2.51 µM
inactive: Potency [1] > 11.4 µM | activity change, negative = inhibition [2] 20.9% | activity change, negative = inhibition [14] 14.9% | activity, negative = inhibition [4] 20.6% | Potency [5] > 9.22 µM | Potency [6] > 46 µM | Potency [7] | Potency [8] | Potency [11] | Potency [12] | outcome [13]

COc1ccccc1CCn1c(=O)c(CCc2ccccc2)nc2cncnc21
inactive: Potency [1] > 11.4 µM | activity change, negative = inhibition [2] -16% | activity change, negative = inhibition [14] -21.1% | activity, negative = inhibition [4] -8.11% | Potency [5] > 9.22 µM | Potency [6] > 46 µM | Potency [7] | Potency [9] | Potency [11] | Potency [17] | Potency [12] | outcome [13]
active: Potency [3] 7.94 µM | Potency [16] 3.16 µM

O=c1c(-c2cccs2)nc2cnc(N3CCNCC3)nc2n1Cc1cccs1
inactive: Potency [1] > 11.4 µM | Potency [5] > 9.22 µM | Potency [6] > 46 µM | Potency [7] | Potency [8] | Potency [9] | Potency [11] | Potency [17] | outcome [13]
active: Potency [3] 3.98 µM | Potency [15] 2.51 µM | Potency [16] 5.01 µM | Potency [12] 28.2 µM

FC(F)(F)c1ccccc1-c1cc(NCc2cccnc2)ncn1
active: Potency [3] 3.98 µM
inactive: Potency [1] > 11.4 µM | activity change, negative = inhibition [2] -2.3% | activity change, negative = inhibition [14] 4.08% | activity, negative = inhibition [4] -3% | Potency [5] > 46 µM | Potency [6] > 46 µM | Potency [7] | Potency [8] | Potency [9] | Potency [11] | Potency [12] | outcome [13]

COCCNc1nc(-c2cccc(NS(C)(=O)=O)c2)nc2ccccc12
active: Potency [3] 3.16 µM | Potency [11] 11.2 µM | Potency [17] 14.1 µM
inactive: Potency [1] > 11.4 µM | activity change, negative = inhibition [2] -25.4% | activity change, negative = inhibition [14] 22.3% | activity, negative = inhibition [4] -10.1% | Potency [5] > 46 µM | Potency [6] > 46 µM | Potency [7] | Potency [9] | outcome [13]

COc1ccccc1CNc1cc(-c2ccoc2)ncn1
active: Potency [3] 15.8 µM
inactive: Potency [1] > 11.4 µM | activity change, negative = inhibition [2] -15.7% | activity change, negative = inhibition [14] -9.53% | activity, negative = inhibition [4] 6.29% | Potency [5] > 46 µM | Potency [7] | Potency [8] | Potency [9] | Potency [11] | Potency [17] | Potency [12] | outcome [13]

CN(C)C(=O)c1ccc(-c2nccc(NCc3cccs3)n2)cc1
inactive: Potency [1] > 11.4 µM | activity change, negative = inhibition [2] -0.866% | activity change, negative = inhibition [14] 3.58% | activity, negative = inhibition [4] -7.66% | Potency [6] > 46 µM | Potency [7] | Potency [8] | Potency [9] | Potency [11] | Potency [17] | outcome [13]
active: Potency [3] 15.8 µM

N#CCCn1c(=O)c(-c2ccccc2)nc2cnc(N3CCOCC3)nc21
inactive: Potency [1] > 11.4 µM | activity change, negative = inhibition [2] 20.5% | Potency [5] > 9.22 µM | Potency [6] > 46 µM | Potency [7] | Potency [8] | Potency [11] | Potency [17] | Potency [12] | outcome [13]
active: Potency [3] 10 µM
